In PubChem BioAssay:
Active and inactive are the calls of the source.

Tests used:
[1] = molecular target: Albumin (Bos taurus) (UniProt P02769); experiment: compounds binding labelled BSA control protein – biochemical, small-molecule microarray, Alexa647 label, 635/667 nm fluorescence, artefact control for SMM control protein annotation, profiling panel (AID 1118); conditions: BSA-A647 binding, fluorescence 635 nm, higher = more signal;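 further: score merges 667 nm emission intensity and signal-to-noise per printed compound spot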
Sequence of Albumin (Bos taurus) (P02769 whole entry, looked up): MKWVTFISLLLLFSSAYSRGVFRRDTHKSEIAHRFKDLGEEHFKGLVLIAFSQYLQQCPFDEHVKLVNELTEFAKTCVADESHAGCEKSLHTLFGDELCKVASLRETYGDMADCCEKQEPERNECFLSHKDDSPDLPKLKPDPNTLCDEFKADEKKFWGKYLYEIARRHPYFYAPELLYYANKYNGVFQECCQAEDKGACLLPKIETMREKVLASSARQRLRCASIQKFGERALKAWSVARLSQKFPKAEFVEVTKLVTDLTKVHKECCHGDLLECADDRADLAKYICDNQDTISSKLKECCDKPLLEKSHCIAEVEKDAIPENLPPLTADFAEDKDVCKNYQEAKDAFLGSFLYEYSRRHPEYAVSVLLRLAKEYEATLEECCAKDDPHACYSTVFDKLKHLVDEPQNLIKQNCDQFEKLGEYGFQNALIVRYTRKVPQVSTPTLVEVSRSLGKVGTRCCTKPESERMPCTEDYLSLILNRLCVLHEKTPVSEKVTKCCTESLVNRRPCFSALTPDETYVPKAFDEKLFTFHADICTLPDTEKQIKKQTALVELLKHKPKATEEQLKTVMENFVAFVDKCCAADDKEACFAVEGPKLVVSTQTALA

[2] = probe aXIP binding to arrayed compounds – biochemical, NeuroSMM set, 635/667 nm fluorescence, primary screen (AID 1119); conditions: small-molecule microarray, higher = more signal, called active from +8 up or from −8 down;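 further: probe is the protein aXip251-270 applied at 1 µg/mL to compound-printed slides; binding of probe to printed compounds measured as 667 nm fluorescence plus signal to noise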
[3] = probe aNOTCH3 binding on compound microarray – biochemical, small-molecule microarray, 635/667 nm fluorescence, primary screen (AID 1120); conditions: higher = more signal;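 further: probe is a biotin-tagged antibody raised against NOTCH3 rather than NOTCH3 protein; score merges spot fluorescence near 667 nm with spot signal to noise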
[4] = probe aNOTCH2 binding on compound microarray – biochemical, small-molecule microarray, 635/667 nm fluorescence, primary screen (AID 1121); conditions: higher = more signal;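 further: score merges feature fluorescence read at 667 nm with its signal to noise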
[5] = molecular target: Carbonic anhydrase 2 (Homo sapiens) (UniProt P00918); experiment: compounds binding carbonic anhydrase 2 – biochemical, small-molecule microarray, Alexa647-labelled CAII, profiling panel (AID 1122); conditions: CAII-A647 binding fluorescence, higher = more signal
[6] = COS7 lysate on small-molecule microarray, probe aHis, 635 nm (AID 1123); conditions: COS7 cell lysate, fluorescence, higher = more signal;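 further: z-score combines 667nm fluorescence intensity with signal-to-noise per printed compound spot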
[7] = probe aLAP1 signal on lysate-treated microarray – cell lysate, small-molecule microarray, COS7 lysate, primary screen (AID 1124); conditions: probe aLAP1, fluorescence, higher = more signal;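 further: lysate comes from COS7 cells expressing LAP1 and is applied at 0.3 µg/mL; score merges spot fluorescence near 667 nm with signal-to-noise over triplicate slides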
[8] = test system: Sam68 (KHDRBS1); experiment: compounds binding KHDRBS1 protein – biochemical, small-molecule microarray, 635 nm fluorescence, primary screen (AID 1125); conditions: higher = more signal;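 further: score merges 667 nm channel intensity with signal to noise over triplicate slides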
[9] = test system: Chordin-like protein 2 (CHRDL2); experiment: compounds binding chordin-like 2 – biochemical, small-molecule microarray, 635 nm fluorescence, primary screen (AID 1126); conditions: fluorescence 635 nm, higher = more signal;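 further: printed compound slides probed with Chrdl2 protein at 4 µg/mL for 1 h at 4 C; score merges 667 nm emission intensity with signal to noise over three replicate slides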
[10] = molecular target: Concanavalin-A (Canavalia ensiformis) (UniProt P02866); experiment: compounds binding concanavalin A lectin – biochemical, small-molecule microarray, Alexa647 label, 635 nm, artefact control for SMM control protein annotation, primary screen (AID 1127); conditions: ConA-A647 binding fluorescence, higher = more signal;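 further: z combines 667 nm emission intensity with signal-to-noise across three replicate slides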
Sequence of Concanavalin-A (Canavalia ensiformis) (P02866 whole entry, looked up): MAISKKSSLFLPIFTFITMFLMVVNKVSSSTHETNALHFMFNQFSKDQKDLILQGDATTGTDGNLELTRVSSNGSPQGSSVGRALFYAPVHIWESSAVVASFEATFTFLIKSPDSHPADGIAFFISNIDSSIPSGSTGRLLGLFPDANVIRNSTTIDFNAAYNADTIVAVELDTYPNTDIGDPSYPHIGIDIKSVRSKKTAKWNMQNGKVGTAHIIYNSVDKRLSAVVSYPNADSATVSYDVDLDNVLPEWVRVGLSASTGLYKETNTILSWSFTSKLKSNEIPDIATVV

Row | Compound | composite z-score [1] | composite Z-score [2] | composite z-score [3] | composite z-score [4] | composite z-score [5] | composite z-score [6] | composite z-score [7] | composite z-score [8] | composite z-score [9] | composite z-score [10]
1 | CC(C)=CCCC(C)=CC(O)C1C=CC2C(=O)N(c3ccccc3)C(=O)C2N1Nc1ccccc1 (stereo not given) | 0.977 | -0.0662 (inactive) | 0.461 | 0.251 | 0.646 | 1.52 | 0.78 | 1.27 | -0.0528 | 1.14
2 | O=C1O[C@@H](c2ccccc2)[C@@H](c2ccccc2)N2[C@@H](c3ccc(O)cc3)[C@]3(C(=O)Nc4ccc(C#CC5=CCCCC5)cc43)[C@@H](C(=O)O)[C@H]12 | 0.885 | 0.341 (inactive) | 0.139 | 0.0685 | 0.715 | 1.86 | 0.788 | 1.32 | -0.194 | 0.9
3 | O=C1OCCC=C[C@H]2OC34C=CCN(c5ccc6ccccc6c5)C(=O)[C@H]3N(CCCCCO)C(=O)[C@@H]4C12 (stereo not given in full) | 0.388 | 1.1 (inactive) | -0.0647 | -0.0443 | 0.897 | 2.11 | 0.859 | -0.222 | 0.254 | -0.119
4 | COC(=O)[C@@]1(Cc2ccc(OC)cc2)[C@H]2c3cc(C(=O)N4CCCC4)n(Cc4cc(F)cc5c4OCOC5)c3C[C@H]2CN1C(=O)c1ccccc1 | 0.161 | -0.0345 (inactive) | 0.58 | 0.38 | 0.916 | 2.39 | -0.429 | -0.0061 | -0.974 | 0.693
5 | O=C1C[C@]2(c3ccc([N+](=O)[O-])cc3)C(=O)N(CC(F)(F)F)c3cc(CO)ccc3[C@H]2N1CC12CC3CC(CC(C3)C1)C2 | -0.0746 | -0.171 (inactive) | -0.0362 | -0.168 | 0.499 | 1.15 | -0.221 | -0.0575 | 0.167 | 0.556
6 | CCC[C@@H]1C=C(C(=O)O)[C@H](c2ccc(C)cc2)N1S(=O)(=O)c1ccc(C)cc1 | 0.972 | 0.102 (inactive) | 0.195 | 0.0029 | 0.799 | 2.71 | 0.738 | 1.33 | -0.802 | 0.757
7 | C=CCNC(=O)[C@@H]1[C@H]2C(=O)O[C@H](c3ccccc3)[C@H](c3ccccc3)N2[C@H](c2ccc(OCCO)cc2)[C@@]12C(=O)Nc1ccccc12 | 0.507 | -0.551 (inactive) | 0.0773 | -0.157 | 0.692 | 1.91 | 0.262 | 1.29 | 0.228 | 1.11
8 | C=CCC(OC(C)=O)[C@@H]1[C@@H](N(Cc2ccc(-c3ccccc3)cc2)C(=O)Cc2ccc(F)cc2)c2cc(OCCCO)ccc2N1C(=O)c1ccc2ccccc2n1 (stereo not given in full) | 0.59 | -1.01 (inactive) | 0.0653 | -0.0796 | -0.161 | 0.164 | 0.0508 | -0.0112 | 0.255 | -0.526
9 | COc1ccc(C(=O)Nc2cccc(CN3C(=O)[C@@]4(O[C@@H](CCn5cc(CCO)nn5)[C@H]([Si](C)(C)c5ccc(OC)cc5)[C@H]4C)c4ccccc43)c2)cc1 | -0.194 | 1.4 (inactive) | 0.149 | -0.084 | 0.411 | 0.733 | -0.046 | 1.3 | 1.05 | 1.08
10 | CC(C)N1C(=O)[C@@]2(c3ccc([N+](=O)[O-])cc3)CC(=O)N(CC34CC5CC(CC(C5)C3)C4)[C@@H]2c2ccc(CO)cc21 | -0.747 | -0.0775 (inactive) | 0.49 | -0.237 | -0.531 | 0.773 | 0.632 | -0.507 | -1.27 | 0.134
11 | CCOC(=O)C1=CC[C@@H](c2ccccc2)N(S(=O)(=O)c2ccc(C)cc2)[C@H]1C(=O)OCC | 0.744 | 0.615 (inactive) | 0.421 | 0.144 | 0.413 | 1.22 | 0.748 | 1.12 | -0.361 | -0.515
12 | COc1ccc(C#Cc2ccc3c(c2)[C@]2(C(=O)N3)[C@H](c3ccc(O)cc3)N3[C@H](c4ccccc4)[C@H](c4ccccc4)OC(=O)[C@H]3[C@@H]2C(=O)NC[C@H](O)c2ccccc2)cc1 | 0.363 | -0.118 (inactive) | 0.0319 | -0.189 | 0.295 | 2.78 | 0.0766 | 0.81 | 0.0813 | 1.17
13 | C=CC[C@]1(C(=O)N2CCOCC2)N=C(c2ccc(OCCCO)cc2)O[C@H]1c1ccccc1 | 0.758 | -0.128 (inactive) | 0.0225 | -0.0906 | 0.785 | 3.15 | 0.446 | 0.618 | -0.0547 | 1.09
14 | COc1ccc(C(O)C2C=CC3C(=O)NC(=O)C3N2Nc2ccccn2)cc1OCc1ccccc1 (stereo not given) | 0.68 | 0.0296 (inactive) | 0.089 | -0.0308 | 0.855 | 1.76 | 0.759 | -0.255 | 0.0961 | 0.212
15 | N#Cc1ccc(NN2C(C(O)C3CCCCC3)C=CC3C(=O)N(c4ccccc4)C(=O)C32)cc1 (stereo not given) | 0.919 | 0.417 (inactive) | 0.459 | 0.0636 | 0.184 | 2.62 | 0.236 | 1.29 | -0.915 | 1.21
16 | CC(C)Cc1ccc(CN2CC[C@@H](NS(=O)(=O)c3ccccc3)C2)cc1 | -0.623 | 0.119 (inactive) | -0.187 | -0.173 | -0.114 | 0.48 | 0.0054 | 0.532 | 0.449 | -0.36
17 | O=C1O[C@H](c2ccccc2)[C@H](c2ccccc2)N2[C@H]1[C@@H](C(=O)O)[C@]1(C(=O)Nc3ccc(C#CC4=CCCCC4)cc31)[C@H]2c1ccc(OCCO)cc1 | 0.638 | 0.0759 (inactive) | 0.133 | -0.0523 | 0.537 | 2.01 | 1.48 | 1.29 | 0.494 | 1.18
18 | COCC(=C=CC[C@@H](O)c1ccc(CO)o1)CCO | -0.606 | 0.111 (inactive) | -0.215 | -0.118 | 0.349 | -0.185 | 1.51 | 0.101 | 0.689 | 0.188
19 | [N-]=[N+]=Nc1ccccc1C[C@]1(C(=O)NCCN2CCOCC2)N=C(c2ccc(OCCCO)cc2)O[C@H]1c1ccccc1 | 0.323 | 0.619 (inactive) | 0.194 | -0.0849 | 0.597 | 2.7 | 0.203 | 1.3 | 0.497 | 0.702
20 | COCCCNC(=O)[C@@]1(C)c2ccccc2C(=O)N(Cc2cc(C(F)(F)F)cc(C(F)(F)F)c2)[C@H]1c1ccc(CO)cc1 | -0.0502 | 0.318 (inactive) | -0.256 | -0.0173 | 0.74 | 1.68 | -0.066 | -0.21 | -2.46 | 0.851
21 | CN(C)CCCCNC(=O)[C@H]1C[C@H]2C(=O)N[C@@H](Cc3ccccc3)C(=O)N2[C@H]1c1ccc(O)cc1 | 0.356 | 0.124 (inactive) | 0.143 | -0.0684 | 0.158 | 0.538 | 0.263 | 1.3 | 0.956 | 0.863
22 | [N-]=[N+]=Nc1ccccc1[C@H]1OC(c2ccc(OCCCO)cc2)=N[C@@]1(CCS(=O)(=O)c1ccccc1)C(=O)O | 0.622 | 0.254 (inactive) | -0.0647 | 0.0278 | 0.419 | 2.77 | 0.425 | 0.0569 | -0.378 | 0.475
